Measurements reported in PubChem BioAssay AID1671202 (University of Kansas High Throughput Screening Laboratory, 2021).
Several values for one entry are separate records, joined by “and”; a condition that tells them apart may be missing. Identical values can stand only once. Hit rate of the full screen: of about 190,000 compounds, about 6,900 (3.6%) were called active. Rule as the data show it: active = inhibition above about 50%; inactive = the rest. The entries come from a sample that favours actives as a whole. Some structures have more than one record in an assay (separate samples or runs), and their calls can disagree.

What follows are compounds tested against Huntingtin (Homo sapiens) (UniProt P42858) (assay: mutant huntingtin-calmodulin interaction inhibitors – biochemical, AlphaScreen, primary screen (AID 1671202;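 also: 0% = both proteins with DMSO and 100% = one protein alone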)). Details: AlphaScreen His-mHTT/GST-CaM binding, luminescence; at 15 µM, stronger effect = higher value.
Sequence of Huntingtin (Homo sapiens) (P42858 whole entry, looked up, stated change not applied): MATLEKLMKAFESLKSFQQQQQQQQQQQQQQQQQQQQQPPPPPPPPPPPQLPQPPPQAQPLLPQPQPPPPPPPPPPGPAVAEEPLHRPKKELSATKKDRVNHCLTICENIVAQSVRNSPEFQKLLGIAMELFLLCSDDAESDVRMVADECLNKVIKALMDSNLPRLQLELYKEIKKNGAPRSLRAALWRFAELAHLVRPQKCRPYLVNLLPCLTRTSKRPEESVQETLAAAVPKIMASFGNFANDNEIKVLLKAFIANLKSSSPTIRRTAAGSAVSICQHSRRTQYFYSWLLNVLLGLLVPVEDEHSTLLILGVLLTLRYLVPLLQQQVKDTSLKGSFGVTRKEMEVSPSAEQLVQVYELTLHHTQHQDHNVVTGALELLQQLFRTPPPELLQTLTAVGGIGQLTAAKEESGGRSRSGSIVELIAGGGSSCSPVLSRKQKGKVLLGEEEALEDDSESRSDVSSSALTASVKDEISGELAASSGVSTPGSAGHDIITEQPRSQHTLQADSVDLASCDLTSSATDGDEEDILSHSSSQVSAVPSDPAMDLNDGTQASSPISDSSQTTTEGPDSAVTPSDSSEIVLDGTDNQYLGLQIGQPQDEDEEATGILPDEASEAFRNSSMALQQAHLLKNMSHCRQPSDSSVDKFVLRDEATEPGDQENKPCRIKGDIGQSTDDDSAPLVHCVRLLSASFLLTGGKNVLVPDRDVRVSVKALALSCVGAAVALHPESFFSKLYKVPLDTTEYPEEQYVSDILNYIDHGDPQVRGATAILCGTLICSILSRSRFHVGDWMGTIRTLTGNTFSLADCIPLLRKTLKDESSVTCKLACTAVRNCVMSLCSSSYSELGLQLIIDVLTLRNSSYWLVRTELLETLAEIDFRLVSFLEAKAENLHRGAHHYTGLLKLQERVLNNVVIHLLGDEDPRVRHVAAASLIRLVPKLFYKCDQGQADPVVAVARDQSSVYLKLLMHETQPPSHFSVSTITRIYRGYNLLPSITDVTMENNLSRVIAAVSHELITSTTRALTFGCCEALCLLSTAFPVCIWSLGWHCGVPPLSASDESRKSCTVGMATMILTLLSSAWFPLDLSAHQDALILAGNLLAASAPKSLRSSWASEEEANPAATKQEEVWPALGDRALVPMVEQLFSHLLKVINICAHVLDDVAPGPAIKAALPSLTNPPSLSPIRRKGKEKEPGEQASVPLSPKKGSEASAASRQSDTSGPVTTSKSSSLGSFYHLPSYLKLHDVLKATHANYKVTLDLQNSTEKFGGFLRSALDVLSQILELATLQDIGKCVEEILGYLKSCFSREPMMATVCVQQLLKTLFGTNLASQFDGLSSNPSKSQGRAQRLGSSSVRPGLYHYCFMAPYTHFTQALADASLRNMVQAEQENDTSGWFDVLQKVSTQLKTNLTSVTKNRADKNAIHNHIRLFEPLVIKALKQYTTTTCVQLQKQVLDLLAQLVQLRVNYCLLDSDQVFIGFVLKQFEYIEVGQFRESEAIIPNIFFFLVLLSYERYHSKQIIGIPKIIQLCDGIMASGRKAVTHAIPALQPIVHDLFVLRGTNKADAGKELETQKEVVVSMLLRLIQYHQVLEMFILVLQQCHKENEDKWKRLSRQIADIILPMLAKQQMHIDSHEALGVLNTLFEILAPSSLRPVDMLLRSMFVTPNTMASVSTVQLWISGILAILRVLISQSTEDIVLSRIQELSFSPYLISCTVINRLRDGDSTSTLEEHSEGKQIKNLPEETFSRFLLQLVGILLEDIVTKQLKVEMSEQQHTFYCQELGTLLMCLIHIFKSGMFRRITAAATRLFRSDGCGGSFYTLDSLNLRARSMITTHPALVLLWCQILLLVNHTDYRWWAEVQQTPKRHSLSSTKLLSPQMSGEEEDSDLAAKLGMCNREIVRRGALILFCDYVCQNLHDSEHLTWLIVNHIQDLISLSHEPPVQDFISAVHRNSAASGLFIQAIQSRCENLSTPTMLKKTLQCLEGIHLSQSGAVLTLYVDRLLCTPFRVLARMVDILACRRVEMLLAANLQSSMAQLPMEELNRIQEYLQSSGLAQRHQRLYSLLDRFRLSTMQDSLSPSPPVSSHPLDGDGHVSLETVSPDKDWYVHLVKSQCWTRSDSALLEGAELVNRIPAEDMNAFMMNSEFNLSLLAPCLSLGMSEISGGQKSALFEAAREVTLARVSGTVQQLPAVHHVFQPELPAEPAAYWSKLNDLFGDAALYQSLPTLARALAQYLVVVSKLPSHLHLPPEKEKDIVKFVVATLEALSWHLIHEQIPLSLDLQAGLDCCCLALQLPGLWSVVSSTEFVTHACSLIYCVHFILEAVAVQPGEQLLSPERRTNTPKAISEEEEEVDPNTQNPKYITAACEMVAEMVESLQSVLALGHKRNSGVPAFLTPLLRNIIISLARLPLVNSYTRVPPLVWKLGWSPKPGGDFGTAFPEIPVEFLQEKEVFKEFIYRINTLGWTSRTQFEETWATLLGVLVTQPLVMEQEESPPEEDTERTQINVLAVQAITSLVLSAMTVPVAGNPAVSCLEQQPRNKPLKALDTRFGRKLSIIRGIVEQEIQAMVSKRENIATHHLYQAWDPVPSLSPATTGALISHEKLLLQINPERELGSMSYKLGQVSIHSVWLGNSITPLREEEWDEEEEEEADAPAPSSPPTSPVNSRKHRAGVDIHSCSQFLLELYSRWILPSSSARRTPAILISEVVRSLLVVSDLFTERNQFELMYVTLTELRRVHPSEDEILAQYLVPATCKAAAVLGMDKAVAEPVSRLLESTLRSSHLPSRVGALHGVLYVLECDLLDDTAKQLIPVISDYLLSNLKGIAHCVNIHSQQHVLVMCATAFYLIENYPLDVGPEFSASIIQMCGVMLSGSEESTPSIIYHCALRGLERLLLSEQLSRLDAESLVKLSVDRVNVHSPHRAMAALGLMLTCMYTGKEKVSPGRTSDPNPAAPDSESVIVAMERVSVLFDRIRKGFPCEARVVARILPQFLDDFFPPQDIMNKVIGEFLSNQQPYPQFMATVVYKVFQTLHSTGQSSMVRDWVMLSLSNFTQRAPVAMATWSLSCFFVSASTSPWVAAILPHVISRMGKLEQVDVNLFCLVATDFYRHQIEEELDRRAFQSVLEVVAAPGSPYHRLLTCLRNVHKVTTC

Row | Structure (SMILES) | inhibition
1 | COc1ccc(C2NC(c3ccc(OC)c(OC)c3)C(C)C(=O)C2C)cc1OC (configuration not stated) | 10% (inactive)
2 | CCc1ccc(CNC(=O)C2CC(=O)N(c3ccc4c(c3)CCN4C(C)=O)C2)cc1 (configuration not stated) | -4.01% (inactive)
3 | CCCn1ncc(N2CCC(C(=O)NCCCN3CCOCC3)CC2)cc1=O | -2.54% (inactive)
4 | COc1ccc(N2CC(c3nnc(NC(=O)Cc4ccc(C)cc4)o3)CC2=O)cc1 (configuration not stated) | 2.93% (inactive)
5 | CC1(C)CC(=O)C(C(=N)CC2CC(=O)NC(=O)C2)=C(O)C1 | 3% (inactive)
6 | CC(=O)N1CCc2cc(N3CC(C(=O)Nc4ccc(C)cc4F)CC3=O)ccc21 (configuration not stated) | -5.06% (inactive)
7 | C=CCOc1ccc(/C=C2/C(=O)ON=C2C)cc1OCC | 89% (active)
8 | COc1cc(OC)cc(C(=O)N2CCc3c(c(C(=O)NCc4cccc(C)c4)nn3C)C2)c1 | 40.8% (inactive)
9 | CCOc1ccc(/C=C(\C#N)c2nc3ccc(C)cc3[nH]2)cc1OC | 5.8% (inactive)
10 | Clc1cccc(N2CCN(Cc3cccnc3)CC2)c1 | 1% (inactive)
11 | COc1ccc(-c2ccc(CN3C(CC(C)C)C(=O)N(Cc4cn(CC5CCCCC5)nn4)CCS3(=O)=O)cc2)cc1 (configuration not stated) | 3.9% (inactive)
12 | CSc1ccc(C2C=C(c3ccc(Cl)s3)Nc3ncnn32)cc1 (configuration not stated) | 21% (inactive)
13 | CN(Cc1ccccc1F)c1cc2c(c3c1ccn3C)C1CCC2O1 (configuration not stated) | 75.9% (active)
14 | O=C(NCc1cccs1)C1CCc2sc(C(=O)N3CCCCC3)cc2C1 (configuration not stated) | 3.05% (inactive)
15 | O=C(Nc1ccc(F)cc1F)N1CCc2nc[nH]c2C1 | -5.8% (inactive)
16 | C=CCNC(=O)c1c(F)ccc(S(=O)(=O)N2CCCCCC2)c1F | -7% (inactive)
17 | Cn1c(SCc2ccc([N+](=O)[O-])cc2)nnc1-c1cccs1 | 4% (inactive)
18 | CCOc1ccc(-c2cc(C(=O)NCc3ccccn3)c3ccccc3n2)cc1 | -9.8% (inactive) and 70% (active)
19 | O=C(Nc1ccccc1I)c1ccccc1F | -15.8% (inactive) and -24% (inactive)
20 | Cc1ccc(N2C(=O)CC(Nc3ccc(N4CCOCC4)cc3)C2=O)c(Br)c1 (configuration not stated) | 60.1% (active) and 18.3% (inactive)
21 | O=C(CCc1ccccc1)NCc1cccnc1-c1ccccc1 | -6.5% (inactive)
22 | CCCc1[nH]nc2c1C1(CCOCC1)C(C#N)=C(N)O2 | -0.61% (inactive)
23 | CC(=O)c1c(C(C)=O)c(C)n(Cc2ccco2)c1C | 1.2% (inactive)
24 | COc1ccc(C2=NC3(CCCCC3)N(CC(=O)Nc3ccc4c(c3)OCO4)C2=O)cc1 | 3.31% (inactive)
25 | Cc1ccn2c(-c3csc(Nc4ccc(N)cc4)n3)c(C)nc2c1 | 64.7% (active)

Row | Structure (SMILES) | inhibition
26 | Cc1ccccc1C1=N/C(=C\c2ccc(Br)cc2)C(=O)O1 | -1% (inactive)
27 | Cc1cc(CNC(=O)CSc2ccncc2)no1 | -14.6% (inactive)
28 | CC(=O)NC(=Nc1nc(C)cc(C)n1)Nc1cccc(C)c1C | 0% (inactive)
29 | O=C(Nc1ccc2c(c1)OCCO2)C1CCc2sc(C(=O)N3CCCC3)cc2C1 (configuration not stated) | 12.3% (inactive)
30 | CCOC(=O)N1CCN(C(=O)C2CC(c3ccc(F)cc3)=NO2)CC1 (configuration not stated) | 100% (active)
31 | Cc1cccc(-n2nc3c(c2NC(=O)c2ccc(Br)o2)CSC3)c1C | 24% (inactive)
32 | O=C(c1cnc(-c2ccccc2)nc1N1CCSCC1)N1CCCCC1 | 18.3% (inactive)
33 | COc1cc(C(=O)N2CCCC2)c([N+](=O)[O-])cc1OC | -4.1% (inactive)
34 | COc1ccc(C2=N/C(=C/c3ccc4c(c3)OCO4)C(=O)O2)c(Br)c1 | 3% (inactive)
35 | CCCCN1C[C@H](c2ccc(Br)cc2)[C@@H](CC(=O)Nc2ccc(Br)cc2)C1=O | 96.5% (active)
36 | COc1ccc(OCCCC(=O)Nc2ccccc2)cc1 | -9.6% (inactive)
37 | Cc1ccc(C)c(NC(=O)Cc2ccccc2)c1 | 0.9% (inactive)
38 | COc1ccccc1N1CCN(C(=O)C(c2ccccc2)c2ccccc2)CC1 | 38.2% (inactive)
39 | O=C(c1ccco1)N1CCN(c2ccc([N+](=O)[O-])cc2)CC1 | 0.2% (inactive)
40 | COc1ccc(C(=O)Nc2nc3ccccc3s2)cc1Br | -8% (inactive)
41 | O=C(C1CCN(S(=O)(=O)c2ccc3[nH]c4c(c3c2)CCCCC4)CC1)N1CCCC1 | 56.3% (active)
42 | COc1cc(OC)c(OC)cc1CN1CCN(Cc2ccc3c(c2)OCO3)CC1 | 2.4% (inactive)
43 | COc1ccc(-c2csc(=Nc3ccccc3)n2C)cc1 | 29% (inactive)
44 | CCCCN(CC)C(=O)c1cc(Cl)ccc1OC | -8.5% (inactive)
45 | CCOC(=O)CC1(NC(=O)N2CCn3cccc3C2Cc2ccccc2)CCCCC1 (configuration not stated) | 46.3% (inactive)
46 | O=C1CSC(c2ccccc2[N+](=O)[O-])N1c1ccc(Oc2ccccc2)cc1 (configuration not stated) | 59% (active)
47 | CC(C)=CCOc1ccc2cc(-c3ccccc3)c(=O)oc2c1 | -45.3% (inactive)
48 | CC1=C(C(=O)Nc2ccc(Br)cn2)C(c2cccnc2)C2=C(CCCC2=O)N1 (configuration not stated) | 1% (inactive)
49 | CCOC1CCc2oc(-c3ccsc3)c(C#CC(C)(C)O)c21 (configuration not stated) | 11.3% (inactive)
50 | COc1ccccc1NC(=O)c1cc(S(=O)(=O)NCc2ccccc2Cl)ccc1F | -3% (inactive)

Row | Structure (SMILES) | inhibition
51 | CCNc1cc(N2CCCC(CCC(=O)N3CCN(c4ccccn4)CC3)C2)ncn1 (configuration not stated) | 1.12% (inactive)
52 | O=C(Cc1ccccc1Cl)NCC1CCN(c2cc(-c3ccncc3)[nH]n2)CC1 | -5.18% (inactive)
53 | Cn1nc(-c2nc(Cc3ccccc3)no2)c2c1CCN(C(=O)c1ccccc1Cl)C2 | 6.74% (inactive)
54 | O=C(Nc1ccc2c(c1)CCC2)C1CC(=O)N(CCc2c[nH]c3ccc(F)cc23)C1 (configuration not stated) | 53.7% (active)
55 | COc1cccc(CCC(=O)N2CCCN(c3ncccc3-c3nc(C4CC4)no3)CC2)c1 | -31.2% (inactive)
56 | O=C1c2ccccc2C(=O)c2c1ccc(Cl)c2NC(=O)C(F)(F)F | 18% (inactive)
57 | O=C(CSc1nnc(NC(=O)c2ccc(Cl)c(Cl)c2)s1)NCc1ccco1 | -5.3% (inactive)
58 | CCc1ccc(CNC(=O)c2c(C)sc3c(=O)n(C4CCCC4)cnc23)cc1 | -6.7% (inactive)
59 | O=C(c1cccc2[nH]cc(CN3CCCC3)c12)N1CCN(c2ccccc2)CC1 | 54.3% (active)
60 | COc1ccc(C(=O)N2CCc3cc(OC)c(OC)cc3C2c2ccccc2)cc1OC (configuration not stated) | 83.2% (active)
61 | O=C1OC(/C=C/c2cccc(Cl)c2Cl)=NC/1=C\c1coc2ccccc2c1=O | 6% (inactive)
62 | O=C(Nc1cc(F)ccc1F)C(c1ccccc1)n1cccc1 (configuration not stated) | 42.3% (inactive)
63 | COc1cc(SC#N)ccc1N=Cc1c(C)[nH]n(-c2ccc(Br)cc2)c1=O | 2% (inactive)
64 | O=C1NC2(CCN(C(=O)c3ccccc3)CC2)Nc2cc(Cl)ccc21 | -7.3% (inactive)
65 | COc1cc(CN2CCN(C/C=C/c3ccccc3)CC2)cc(Br)c1O | 55.5% (active)
66 | CC1CCN(CC(O)COC2CC3CCC2(C)C3(C)C)CC1 (configuration not stated) | -1.1% (inactive)
67 | COc1cccc(N=Cc2cc(Br)ccc2O)c1 | 13% (inactive)
68 | CCOc1ccccc1/C=C1\N=C(c2ccc([N+](=O)[O-])cc2Cl)OC1=O | -1% (inactive)
69 | c1ccc(Nc2nc(-c3ccncc3)cs2)nc1 | 18% (inactive)
70 | COc1cc(C=O)cc(Br)c1OCc1ccccn1 | -0.1% (inactive)
71 | CCOC(=O)NCCS(=O)(=O)N1CCN(c2ccc(OC)cc2)CC1 | 1.1% (inactive)
72 | O=C(Nc1c(F)cccc1F)N1CCc2[nH]cnc2C1c1ccncc1 (configuration not stated) | -5.1% (inactive)
73 | COc1ccc(C2CC(=O)C3=C(C2)Nc2ncnn2C3c2cccc(OC)c2OC)cc1 (configuration not stated) | 10.8% (inactive)
74 | COc1cccc(N2C(=O)C3CCCN3C2c2ccc(F)cc2)c1 (configuration not stated) | 5.08% (inactive)
75 | O=C(NCc1ccc(Cl)cc1)C1CCN(c2nccn3nc(-c4ccccc4)cc23)CC1 | 52% (active)

Row | Structure (SMILES) | inhibition
76 | O=C(Cc1ccc(F)cc1)NC1CCCC1 | -1.1% (inactive)
77 | N#CC1=C(N)Oc2n[nH]c(C(F)(F)F)c2C1c1cccnc1 (configuration not stated) | -2% (inactive)
78 | COc1cccc(CC(=O)N2CCCC2c2cc(C)on2)c1 (configuration not stated) | -5.74% (inactive)
79 | COc1ccc(C2C3=C(CC(C)(C)CC3=O)N=C3c4ccccc4C(=O)C32)cc1 (configuration not stated) | 62% (active)
80 | CN(C)c1ccc(/C=C/CN2CCN(c3ccccc3F)CC2)cc1 | 72.5% (active)
81 | Cc1cccc(CSC2=NCCN2C(=O)Cc2ccc(F)cc2)c1 | -24% (inactive)
82 | Clc1ccc(C2C=C(c3cccc(Br)c3)Nc3nnnn32)c(Cl)c1 (configuration not stated) | -5% (inactive)
83 | CCOc1ccc(-n2nc(C(=O)Nc3ccc(F)cc3)c3ccccc3c2=O)cc1 | -5% (inactive)
84 | COc1ccc(C2C(C(=O)Nc3ccc(Cl)cc3)=C(C)Nc3nnnn32)cc1 (configuration not stated) | 23% (inactive)
85 | Cc1ccc(S(=O)(=O)Nc2cc(S(=O)(=O)O)c(N)c3c2C(=N)c2ccccc2C3=O)cc1 | 94% (active)
86 | O=C(Cc1nnc(-c2cccc(F)c2)o1)N1CCOCC1 | -5.8% (inactive)
87 | CCOC(=O)C1CCc2sc(NC(=O)Cn3nc(C)cc3C)nc21 (configuration not stated) | -9.9% (inactive)
88 | CCOCCCNC(=O)C1CCCN(c2nccc(C)n2)C1 (configuration not stated) | -8.18% (inactive)
89 | CN1CCc2c(n(-c3ccccc3)c3ccccc23)C1=O | 56.8% (active)
90 | Cc1ccc(-c2ccc(CN3C(C)C(=O)N(Cc4cn(CCC5OCCCO5)nn4)CCS3(=O)=O)cc2)cc1 (configuration not stated) | -4% (inactive)
91 | COc1ccc(NC(=O)Nc2cccc3cccnc23)cc1 | 11.4% (inactive)
92 | COc1ccc(S(=O)(=O)N2CCC(C(=O)N3CCOCC3)CC2)cc1OC | -0.7% (inactive)
93 | COc1ccccc1N1CCN(C(=O)CSCc2ccccc2C)CC1 | 66.4% (active)
94 | C(=C\c1ccccc1)/CN1CCN(CC2CCCCC2)CC1 | 3.7% (inactive)
95 | COc1cc(NCCCCN2C(=O)c3ccccc3C2=O)c2nccc(C)c2c1 | 4% (inactive)
96 | COCCn1ccc2c(OCC(=O)Nc3cccc([N+](=O)[O-])c3)cccc2c1=O | -19% (inactive)
97 | COC(=O)c1ccc(NC(=O)C(c2ccccc2)n2cccc2)cc1 (configuration not stated) | 75.5% (active)
